This excerpt belongs to a sample that is enriched for hits.
Shiga toxin inh = Shiga toxin inhibition; Vero cells, Shiga toxin protein synthesis inhibition reporter; inhibition, % at 38.7 µM; hit rate 9.2% among 290,000; AID 2315; in the data active means inhibition mostly above about 28%, no sharp cut-off; inactive means mostly below about 43%; further: 0% is about no effect
Vaccinia mCherry = vaccinia inhibition (mCherry reporter); Potency, µM (top dose mostly 36.5 µM), for inactives: top-dose activity change, negative = inhibition, usual class: inhibitors; AID 720579; Vaccinia virus mCherry reporter infection, fluorescence; hit rate 0.63% among 310,000; calls by dose curve; tested in A549 cells; further: potency means the concentration at half of the fitted maximal effect; on the % scale 0 is the no-effect control and ±100 the full control effect; nearly all actives have a fitted effect of over 35% in size
LASV entry inh = inhibitors of Lassa virus binding or cell entry. hit rate 1.2% among 300,000. Potency, µM (doses to about 37.9 µM), for the others: top-dose activity change, negative = inhibition, most hits filed as inhibitors. Lassa virus pseudotype entry inhibition, cell reporter; calls by dose curve; tested in HEK293 cells; further: potency means the concentration at half of the fitted maximal effect; on the % scale 0 is the no-effect control and ±100 the full control effect; nearly all actives have a fitted effect of over 50% in size
Cycloheximide cs = counter-screen for Shiga toxin inhibitors: cycloheximide protein synthesis inhibition; max response, %; AID 2314; cell reporter, cycloheximide protein synthesis inhibition counterscreen; hit rate 12% among 300,000; in the data active means max response mostly above about 13%, no sharp cut-off; inactive means mostly below about 14%; further: read at 38.3 µM for the half of the compounds with a filed dose; 0% is about no effect
VACV Venus inh = vaccinia inhibition (Venus reporter). Vaccinia virus Venus reporter expression, fluorescence. hit rate 0.46% among 330,000. Potency, µM (series often up to 36.5 µM), inactives show at the top dose activity change, negative = inhibition, usual class: inhibitors; calls by dose curve; tested in A549 cells; further: potency means the concentration at half of the fitted maximal effect; on the % scale 0 is the no-effect control and ±100 the full control effect; nearly all actives have a fitted effect of over 30% in size
MARV entry inh = Marburg virus entry inhibition | Marburg virus pseudotyped entry inhibition, cell reporter | Potency, µM (top dose mostly 37.8 µM), for the others: at the top dose activity change, negative = inhibition, most hits filed as inhibitors | hit rate 1.8% among 300,000; calls by dose curve; tested in HEK293 cells; further: potency means the concentration at half of the fitted maximal effect; on the % scale 0 is the no-effect control and ±100 the full control effect
Numbers without * were called inactive; [ ] = remark or other dose.

COC(=O)c1[nH]c2ccc(C)cc2c1NC(=O)CCN1CCN(C2CCCCC2)CC1 was read as Shiga toxin inh -8, Cycloheximide cs -1 and MARV entry inh -1%.
Screening Cc1oc(=O)c(NC(=O)c2ccc(Cl)cc2)cc1C(=O)c1ccccc1 returned Shiga toxin inh 132*, LASV entry inh 23µM*, Cycloheximide cs 65* and MARV entry inh inconclusive.
For O=C(Cc1ccc(Cl)cc1)Nc1ccc(Br)cn1 the results were Shiga toxin inh 72* and Cycloheximide cs 36*.
For COc1cc(OC)cc(C(=O)NC(=S)Nc2ccc3c4c(cccc24)CC3)c1 the results were Shiga toxin inh 8, LASV entry inh -8%, Cycloheximide cs 14, VACV Venus inh -7% and MARV entry inh -7%[46.1 µM].
Cc1ccccc1/C(N)=N/OC(=O)c1ccc(F)cc1 was read as Shiga toxin inh 107*, Vaccinia mCherry -3%, Cycloheximide cs 47* and VACV Venus inh 1%.
Screening Cc1nn2c(NCc3ccccn3)cc(C(C)C)nc2c1-c1ccccc1 returned Shiga toxin inh -5 and Cycloheximide cs 1.
Screening O=C(Nc1nc(-c2ccccc2)cs1)Nc1ccc(F)cc1F returned Shiga toxin inh 59*, Vaccinia mCherry -27%, LASV entry inh inconclusive, Cycloheximide cs 28*, VACV Venus inh -12% and MARV entry inh -27%.
For CCOc1cc(/C=N/N=C(\N)c2nonc2N)cc(Br)c1OCc1cccc2ccccc12 the results were Shiga toxin inh -11, Vaccinia mCherry -12%, LASV entry inh inconclusive, Cycloheximide cs -2, VACV Venus inh 6% and MARV entry inh inconclusive.
Screening Cc1cc(C(=O)C(=O)O)c(C)n1-c1ccc(Cl)cc1 returned Shiga toxin inh -8, Vaccinia mCherry inactive, LASV entry inh 19%[46.1 µM], Cycloheximide cs -3, VACV Venus inh -22% and MARV entry inh -7%[46.1 µM].
CN(CC(O)COC(c1ccccc1)c1ccccc1)C1CCCCC1 (configuration not stated) was read as Shiga toxin inh -12, Vaccinia mCherry -15%, LASV entry inh inconclusive, Cycloheximide cs -2, VACV Venus inh -22% and MARV entry inh inconclusive.
`O=C(NCCCc1nc2ccccc2n1Cc1ccc(F)cc1)C1CCCCC1` gave Vaccinia mCherry inactive, LASV entry inh -12%[46.1 µM], VACV Venus inh -20% and MARV entry inh -7%[46.1 µM].
`NNC(=O)c1ccc2ccccc2n1` gave Shiga toxin inh 30 and Cycloheximide cs 5.
`Cc1ccc(-c2cnc3cc(C)nn3c2)cc1` gave Shiga toxin inh 47, Vaccinia mCherry -2%, LASV entry inh inconclusive, Cycloheximide cs 20, VACV Venus inh 2% and MARV entry inh inconclusive.
CSc1ccc(C2c3[nH]c4ccccc4c3CCN2C(=O)c2cc(C)n(C)n2)cc1 (configuration not stated) was read as Shiga toxin inh 81* and Cycloheximide cs 34*.
Screening O=C(NCc1ccc(F)cc1)c1cnc2sccn2c1=O returned Shiga toxin inh 17, Vaccinia mCherry -3%, Cycloheximide cs -1 and VACV Venus inh -5%.
Cc1cccc(C)c1-n1nnnc1SCC(=O)N1CCNC1=O was read as Vaccinia mCherry inactive, LASV entry inh 0%, VACV Venus inh -12% and MARV entry inh 2%.
Screening O=c1[nH]c(=O)n([C@H]2C[C@H](O)[C@@H](CO)O2)cc1/C=C/Br returned MARV entry inh -39%.
COc1ccc(N2CC(C(=O)Nc3nnc(SCc4ccccn4)s3)CC2=O)cc1 (configuration not stated) was read as Shiga toxin inh -2, Vaccinia mCherry inactive, LASV entry inh 10%, Cycloheximide cs 20*, VACV Venus inh -11% and MARV entry inh 8%.
Screening COC(=O)/C=C/c1ccc(-n2cncn2)cc1 returned Shiga toxin inh 32, Vaccinia mCherry inactive, LASV entry inh 27%[46.1 µM], Cycloheximide cs 23*, VACV Venus inh -10% and MARV entry inh 12%[46.1 µM].
For C/C(=N\NC(=S)NC(C)C)c1cccc([N+](=O)[O-])c1 the results were Shiga toxin inh -1, Vaccinia mCherry -29%, LASV entry inh -2%, Cycloheximide cs -1, VACV Venus inh -24% and MARV entry inh 12%.
CCN(CC)c1ccc(C=C2C(=O)OC(c3ccccc3)OC2=O)cc1 (configuration not stated) was read as Shiga toxin inh 40, Vaccinia mCherry inactive, LASV entry inh -9%[46.1 µM], Cycloheximide cs 16, VACV Venus inh -17% and MARV entry inh 33%[46.1 µM].
Screening O=C(CCCc1ccccc1)N1CCc2ccccc21 returned Shiga toxin inh 109*, Vaccinia mCherry inactive, LASV entry inh inconclusive, Cycloheximide cs 49*, VACV Venus inh 0% and MARV entry inh inconclusive.
Screening CCCCc1nc2cc(C(=O)NCc3ccccn3)ccc2o1 returned Shiga toxin inh 47 and Cycloheximide cs 10*.
Screening COc1ccc(N/N=C(/C(N)=O)C2=NC(C)(C)Cc3ccccc32)cc1 returned Shiga toxin inh 16, Vaccinia mCherry 14µM*, LASV entry inh inconclusive, Cycloheximide cs -1, VACV Venus inh inconclusive and MARV entry inh inconclusive.
Screening O=C(Nc1ccccc1)Nc1ccc(-n2ccc(C(F)(F)F)n2)cc1 returned Shiga toxin inh 75* and Cycloheximide cs 39*.
For CCn1cc([N+](=O)[O-])c(C(=O)N2N=C(c3ccc4ccccc4c3)CC2c2ccccc2O)n1 (configuration not stated) the results were Shiga toxin inh 27*, Vaccinia mCherry inconclusive, LASV entry inh 5%, Cycloheximide cs 34*, VACV Venus inh inconclusive and MARV entry inh inconclusive.
CC(C)(C)Nc1nc(Cl)nc(Nc2ccccc2)n1 was read as Shiga toxin inh 88*, Vaccinia mCherry -9%, LASV entry inh inconclusive, Cycloheximide cs 56*, VACV Venus inh -18% and MARV entry inh inconclusive.
For O=S1(=O)NC2c3ccccc3CC2O1 (configuration not stated) the results were Shiga toxin inh -2, Vaccinia mCherry -11%, Cycloheximide cs 4 and VACV Venus inh -18%.
`Cc1ccc(N/C=C/C(=O)c2cccs2)cc1` gave Shiga toxin inh 17 and Cycloheximide cs 24.
`C(=Nc1cccc2c(N=Cc3ccco3)cccc12)c1ccco1` gave Shiga toxin inh 47*, Vaccinia mCherry inactive, Cycloheximide cs 17 and VACV Venus inh -4%.
For Cc1c(C(=O)NNC(=S)Nc2cccc(Cl)c2)nnn1-c1ccccc1 the results were Shiga toxin inh active, Vaccinia mCherry inconclusive, LASV entry inh 0%, Cycloheximide cs 57*, VACV Venus inh -13% and MARV entry inh inconclusive.

From PubChem
